Data reported in PubChem BioAssay (NCATS).
Inconclusive results are not listed. Activity calls are given as the source filed them. Calls follow the shape of the dose curve; as a rule, active = well fitted curve in the direction sought with a large enough effect; inconclusive = small, poorly fitted or top-dose-only effect, or another doubt; inactive = no such curve, though single readings can be large; an effect the other way counts as inactive or inconclusive.

Tests used:
[1] = target: Cytochrome P450 3A4 (Homo sapiens) (UniProt P08684); experiment: qHTS for inhibitors of CYP3A4 against the NCATS DSHEA and TCM libraries (AID 1919971); details: recombinant CYP3A4 enzyme activity, luminescence qHTS; series mostly up to 34.1 µM;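 also: % is scaled to controls: 0 for no effect and ±100 for the full control effect; inhibition lowers luminescence from luciferin made by CYP3A4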
Method in brief: (§1)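 Concentration-response screening with isoform-matched pro-luciferin substrates. The CYP reaction was initiated by NADPH regenerating solution and ran 30-45 min in darkness at room temperature.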

[2] = target: Cytochrome P450 2D6 (Homo sapiens) (UniProt P10635); experiment: qHTS for inhibitors of CYP2D6 against the NCATS DSHEA and TCM libraries (AID 1919972); details: CYP2D6 enzymatic inhibition, luminescence qHTS; series mostly up to 34.1 µM; also: % is scaled to controls: 0 for no effect and ±100 for the full control effect
Method in brief: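 CYP2D6 enzyme with pro-luciferin substrate in manufacturer buffer (typically 100 mM KPO4), preincubated 15 min RT with substances (most at 19.5 nM upward); NADPH regeneration system (1x) started 30–45 min RT reaction; P450-Glo luminescence read after 30 min; quinidine as intraplate control.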

[3] = target: Cytochrome P450 2C9 (Homo sapiens) (UniProt P11712); experiment: qHTS for inhibitors of CYP2C9 against the NCATS DSHEA and TCM libraries (AID 1919973); details: recombinant CYP2C9 enzyme activity, luminescence; series mostly up to 34.1 µM;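 also: luminogenic pro-luciferin CYP2C9 substrate turned into luciferin with NADPH regeneration; % is scaled to controls: 0 for no effect and ±100 for the full control effect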
Method in brief: as §1

[4] = target: Cytochrome P450 2C19 (Homo sapiens) (UniProt P33261); experiment: qHTS for inhibitors of CYP2C19 against the NCATS DSHEA and TCM libraries (AID 1919974); details: CYP2C19 enzyme inhibition, luminescence qHTS; series mostly up to 34.1 µM;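 also: luminescence from luciferin released by CYP2C19 oxidation of a pro-luciferin substrate; % is scaled to controls: 0 for no effect and ±100 for the full control effect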
Method in brief: as §1

[5] = KB-3-1 P-gp reporter qHTS against the NCATS DSHEA and TCM libraries (AID 1919975); details: KB-3-1 parental cells, CellTiter-Glo luminescence viability, 72 h; series mostly up to 26.1 µM; also: 0% is about no effect
Method in brief: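 Parental KB-3-1 human cervical adenocarcinoma cells (500 cells/well, DMEM + 10% FBS) were treated with substances for ~72 h at 37C; viability was read by CellTiter-Glo luminescence.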

[6] = target: Cytochrome P450 1A2 (Homo sapiens) (UniProt P05177); experiment: qHTS for inhibitors of CYPIA2 against the NCATS DSHEA and TCM libraries (AID 1919976); details: recombinant CYP1A2 enzyme activity, luminescence; series mostly up to 37 µM;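 also: light from luciferin formed by CYP1A2 from a pro-luciferin substrate; % is scaled to controls: 0 for no effect and ±100 for the full control effect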
Method in brief: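 Enzyme and pro-luciferin substrate, or substrate alone as no-enzyme background, are pre-incubated with test samples for 15 min at room temperature. NADPH regeneration system (1x final) initiates a 30-45 min dark reaction; luciferase detection reagent follows before luminescence reading.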

[7] = qHTS Counterscreen for compound interference against the NCATS DSHEA and TCM libraries (AID 1919978); details: firefly luciferase detection reagent interference, luminescence; also: % of control where 0% means no effect
Method in brief: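 D-luciferin (1 uM final) or 100 mM potassium phosphate buffer alone was preincubated 15 min at RT with compounds (19.5 nM to 39.8 uM final). Luciferin detection reagent was then added and luminescence read after 30 min at RT.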

[8] = Dual reporter qHTS for agonist of Pregnane X Receptor (hPXR) against the NCATS DSHEA and TCM libraries: Fluorescence readout (AID 1920058); details: PXR dual reporter cells; series mostly up to 40 µM; also: 0% is about no effect
Description: Assay Development and Screening Technology Laboratory (ADST)
National Center for Advancing Translational Sciences (NCATS), Rockville, MD
National Institute of Health (NIH), Bethesda, Maryland
Dietary Supplements and Natural Products have minor oversight of their safety and efficacy. We assembled a collection of Dietary Supplements and Natural Products (DSNP) as well as Traditional Chinese Medicinal (TCM) Plant extracts, which were screened against an in vitro panel of assays, including a liver cytochrome p450 enzyme panel, CAR/PXR signaling pathways, and P-gp transporter assays, to assess their activity. This pipeline facilitated the interrogation of Natural Product-Drug Interaction (NaPDI) through prominent metabolizing pathways. In addition, we compared the activity profiles of the DSNP/TCM substances with those of an approved drug collection. […] Overall, we highlight four significant bioactivity profiles (measured by p-values) as examples of this prediction. […] To profile potential P-gp activity, a differential cell viability was measured against two cell lines: a parental KB-3-1 human cervical adenocarcinoma cell line and the drug-resistant subline KB-8-5-11 that overexpresses P-gp. […]
8; Read; Fluorescence; ViewLux plate reader. […]
11; Read; Luminescence; ViewLux plate reader. […]

Measured: max response

Sequence of Cytochrome P450 3A4 (Homo sapiens) (P08684 whole entry, looked up, canonical isoform): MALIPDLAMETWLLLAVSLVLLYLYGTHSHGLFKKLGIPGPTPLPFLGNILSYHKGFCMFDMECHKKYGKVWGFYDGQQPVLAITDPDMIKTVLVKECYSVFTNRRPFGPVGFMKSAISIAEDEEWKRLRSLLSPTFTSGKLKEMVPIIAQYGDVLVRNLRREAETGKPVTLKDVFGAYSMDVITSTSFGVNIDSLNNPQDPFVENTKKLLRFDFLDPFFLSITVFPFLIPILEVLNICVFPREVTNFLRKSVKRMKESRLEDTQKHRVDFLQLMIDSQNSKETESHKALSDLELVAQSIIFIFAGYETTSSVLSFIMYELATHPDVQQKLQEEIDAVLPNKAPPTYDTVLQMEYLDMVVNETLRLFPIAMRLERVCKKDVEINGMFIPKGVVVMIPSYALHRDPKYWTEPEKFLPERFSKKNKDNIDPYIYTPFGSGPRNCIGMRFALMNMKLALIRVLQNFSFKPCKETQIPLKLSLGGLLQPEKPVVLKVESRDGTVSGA
Sequence of Cytochrome P450 2D6 (Homo sapiens) (P10635 whole entry, looked up): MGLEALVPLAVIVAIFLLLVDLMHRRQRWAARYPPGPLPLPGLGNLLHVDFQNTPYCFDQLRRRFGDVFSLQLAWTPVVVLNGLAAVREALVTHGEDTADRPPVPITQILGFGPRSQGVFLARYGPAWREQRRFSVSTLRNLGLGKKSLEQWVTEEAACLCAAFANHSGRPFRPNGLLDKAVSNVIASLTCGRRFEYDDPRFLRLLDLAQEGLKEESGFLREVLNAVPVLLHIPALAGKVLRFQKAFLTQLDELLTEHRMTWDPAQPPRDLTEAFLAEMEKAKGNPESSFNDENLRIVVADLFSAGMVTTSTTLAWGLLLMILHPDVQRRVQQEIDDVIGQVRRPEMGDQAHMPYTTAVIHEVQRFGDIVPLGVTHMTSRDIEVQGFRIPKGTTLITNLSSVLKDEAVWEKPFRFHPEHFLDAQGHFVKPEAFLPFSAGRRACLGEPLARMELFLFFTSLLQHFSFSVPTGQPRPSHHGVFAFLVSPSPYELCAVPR
Sequence of Cytochrome P450 1A2 (Homo sapiens) (P05177 whole entry, looked up): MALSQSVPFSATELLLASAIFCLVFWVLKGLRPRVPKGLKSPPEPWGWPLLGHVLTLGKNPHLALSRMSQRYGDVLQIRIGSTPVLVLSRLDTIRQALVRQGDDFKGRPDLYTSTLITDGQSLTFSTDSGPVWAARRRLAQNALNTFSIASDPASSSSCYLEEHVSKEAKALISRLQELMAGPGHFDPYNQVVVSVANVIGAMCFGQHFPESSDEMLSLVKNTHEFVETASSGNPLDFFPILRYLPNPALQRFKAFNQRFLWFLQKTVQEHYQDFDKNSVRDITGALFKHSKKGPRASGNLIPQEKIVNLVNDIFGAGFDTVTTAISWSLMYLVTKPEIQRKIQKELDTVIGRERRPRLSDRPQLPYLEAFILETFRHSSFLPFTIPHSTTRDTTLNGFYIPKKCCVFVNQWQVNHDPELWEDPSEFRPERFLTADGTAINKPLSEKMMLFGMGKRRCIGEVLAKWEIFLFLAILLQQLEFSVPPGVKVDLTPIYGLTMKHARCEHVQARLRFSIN
Sequence of Cytochrome P450 2C9 (Homo sapiens) (P11712 whole entry, looked up): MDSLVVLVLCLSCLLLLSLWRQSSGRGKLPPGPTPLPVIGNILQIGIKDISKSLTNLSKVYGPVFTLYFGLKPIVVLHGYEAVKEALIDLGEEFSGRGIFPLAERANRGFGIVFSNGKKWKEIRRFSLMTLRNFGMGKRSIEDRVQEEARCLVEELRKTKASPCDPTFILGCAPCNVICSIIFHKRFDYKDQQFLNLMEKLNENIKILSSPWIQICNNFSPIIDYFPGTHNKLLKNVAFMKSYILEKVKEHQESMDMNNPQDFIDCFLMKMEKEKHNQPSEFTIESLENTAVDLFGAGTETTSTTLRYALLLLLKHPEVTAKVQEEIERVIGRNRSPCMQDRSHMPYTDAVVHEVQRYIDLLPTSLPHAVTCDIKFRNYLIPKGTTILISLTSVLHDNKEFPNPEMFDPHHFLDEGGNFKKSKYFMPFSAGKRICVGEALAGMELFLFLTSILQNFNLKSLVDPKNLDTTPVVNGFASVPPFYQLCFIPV
Sequence of Cytochrome P450 2C19 (Homo sapiens) (P33261 whole entry, looked up): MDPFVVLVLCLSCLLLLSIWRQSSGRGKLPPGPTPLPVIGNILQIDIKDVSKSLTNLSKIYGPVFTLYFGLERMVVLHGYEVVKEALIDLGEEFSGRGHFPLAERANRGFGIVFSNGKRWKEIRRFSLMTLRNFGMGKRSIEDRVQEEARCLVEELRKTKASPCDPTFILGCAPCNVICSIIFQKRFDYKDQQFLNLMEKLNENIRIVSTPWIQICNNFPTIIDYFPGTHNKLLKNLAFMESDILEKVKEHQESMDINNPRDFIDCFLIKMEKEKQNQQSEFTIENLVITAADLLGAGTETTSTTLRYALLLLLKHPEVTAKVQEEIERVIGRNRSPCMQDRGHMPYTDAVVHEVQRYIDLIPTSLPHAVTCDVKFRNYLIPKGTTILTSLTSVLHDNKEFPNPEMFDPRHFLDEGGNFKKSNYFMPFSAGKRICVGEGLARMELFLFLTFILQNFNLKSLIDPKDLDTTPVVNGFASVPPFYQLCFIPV

NC(=O)c1cnccn1
inactive: [1] | [2] | [3] | [4] | [5] | [6] | [7] 0.688% | [8]
